GSTO1 counter: blocks human GSTO1 in RBBP9 counter-screen; recombinant GSTO1, activity-based probe fluorescence polarization; inhibition, % at 5.96 µM; hit rate 1.1% among 300,000; AID 1974;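 active = inhibition above the campaign mean inhibition plus 3 SD, cut at about 35% in these data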
Target sequence (P78417 whole entry, looked up): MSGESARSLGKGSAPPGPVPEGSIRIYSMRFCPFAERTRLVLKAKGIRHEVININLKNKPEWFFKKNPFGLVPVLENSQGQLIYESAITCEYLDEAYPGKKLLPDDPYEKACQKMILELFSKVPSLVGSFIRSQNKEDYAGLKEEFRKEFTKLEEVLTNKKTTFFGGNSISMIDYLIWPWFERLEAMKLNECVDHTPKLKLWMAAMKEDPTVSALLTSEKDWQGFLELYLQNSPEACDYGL
Fam108B counter: blocks mouse Fam108B hydrolase in RBBP9 counter-screen; hit rate 0.33% among 300,000; recombinant Fam108B, FP-Rh probe fluorescence polarization; inhibition, % at 9.51 µM;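 active = inhibition above the screen mean inhibition plus 3 SD, computed separately per campaign, cut at about 18% in these data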;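 note: inhibitors lower polarization as less probe binds the enzyme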
PREPL inhibitor: inhibitors of human prolyl oligopeptidase-like enzyme PREPL | Q4J6C6 | inhibition, % at 5.96 µM | hit rate 0.68% among 320,000 | recombinant PREPL, fluorescence polarization activity-based probe; in the data active = inhibition above about 43%
PME-1 inh: blocks human protein phosphatase methylesterase 1. Q9Y570. recombinant PME-1, FP-Rh probe fluorescence polarization. inhibition, % at 5.9 µM. hit rate 0.53% among 320,000. AID 2130;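 active = inhibition above the campaign mean of all compounds plus 3 SD, cut at about 26% in these data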;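 note: competitive labeling of PME-1 active site by serine hydrolase directed probe; inhibitors block probe labeling so polarization falls and inhibition rises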
LYPLA2 inh: blocks human lysophospholipase 2, a PME1 counter-screen; inhibition, % at 5.9 µM; recombinant LYPLA2, FP-Rh probe fluorescence polarization; hit rate 0.38% among 320,000; O95372; AID 2177;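 active = inhibition above the screen-wide mean plus 3 SD, limit set per campaign, cut at about 26% in these data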
LYPLA1 counter: counter-screen for PME1 inhibitors: inhibitors of human LYPLA1; hit rate 0.16% among 320,000; recombinant LYPLA1, FP-Rh probe fluorescence polarization; inhibition, % at 5.9 µM;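 active = inhibition above the mean of all tested compounds plus 3 SD, set per campaign, cut at about 14% in these data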;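 note: inhibitors block serine hydrolase probe labeling of LYPLA1 so polarization falls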
Target sequence (O75608 whole entry, looked up): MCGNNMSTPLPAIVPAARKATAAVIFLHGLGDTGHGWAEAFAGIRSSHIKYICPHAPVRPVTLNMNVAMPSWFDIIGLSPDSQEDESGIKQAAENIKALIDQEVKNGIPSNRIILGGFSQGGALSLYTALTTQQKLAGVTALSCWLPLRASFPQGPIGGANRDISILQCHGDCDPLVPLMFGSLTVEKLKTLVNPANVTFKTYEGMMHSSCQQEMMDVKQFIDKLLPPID
Fam108b inh conf: Fam108b (mouse) hydrolase inhibition, confirmation assay; hit rate 44% among 930; inhibition, % at 9.51 µM; recombinant Fam108b, FP-Rh probe fluorescence polarization; shares compounds with Fam108B counter;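 active = inhibition above a limit from the primary screen, the mean over all compounds plus 3 SD, cut at about 19% in these data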;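 note: inhibitors free the probe so polarization falls as inhibition rises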
Fam108b ABPP HTS: mouse ABHD17B inhibition; shares compounds with Fam108B counter; hit rate 44% among 260; recombinant Fam108b, gel-based ABPP, fluorophosphonate probe; inhibition, % at 20 µM; in the data active = inhibition above about 40%
GSTO1 inh conf: GSTO1 (human) inhibition, confirmation; hit rate 54% among 2,400; shares compounds with GSTO1 counter; recombinant GSTO1, probe fluorescence polarization; inhibition, % at 5.96 µM; AID 2176;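 active = inhibition above the primary screen's cutoff, its mean inhibition plus 3 SD, cut at about 35% in these data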;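 note: loss of polarization as inhibitors block binding of rhodamine sulfonate ester activity probe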
Large screens that a line does not name were inactive (follow-up assays come after a bar, where shown). Shown are actives, neighbours in structure and some others; about 2% of the full set was active somewhere.

Cc1ccc(C)c(N2C(=N)S/C(=C\c3ccc(-c4ccccc4C(=O)O)o3)C2=O)c1	none
O=C(Cc1ccsc1)NNC(=O)c1ccccc1O	GSTO1 counter 38 | GSTO1 inh conf inactive
COc1ccc(N=Nc2nc3cc(Br)c(Br)cc3n2C)c(OC)c1	GSTO1 counter 40, Fam108B counter 31, PME-1 inh 61 | Fam108b inh conf inactive | GSTO1 inh conf inactive
CC(=O)c1ccc(NC(=O)c2ccc3nc(-c4ccco4)c(-c4ccco4)nc3c2)cc1	GSTO1 counter 68, Fam108B counter 40 | Fam108b inh conf 29 | GSTO1 inh conf inactive
Cc1ccc2nc(/C(C#N)=C/c3ccc(O)c(O)c3)[nH]c2c1	GSTO1 counter 46, Fam108B counter 31, PME-1 inh 29 | Fam108b inh conf inactive | GSTO1 inh conf 51
O=C1NN(c2ccccc2)C(=O)/C1=C/c1ccc(Sc2cccc3ccccc23)o1	GSTO1 counter 49, Fam108B counter 29 | Fam108b inh conf inactive | GSTO1 inh conf 66
CCCCC[n+]1ccn(C2=C([O-])c3ccccc3C(=O)/C2=N\S(=O)(=O)c2ccc(Br)cc2)c1	GSTO1 counter 47 | GSTO1 inh conf inactive
COc1ccc(OC)cc1	none (no result: GSTO1 counter, Fam108B counter, PME-1 inh, LYPLA2 inh, LYPLA1 counter)
O=C1N=C(N2CCOCC2)S/C1=C/c1cc2c(cc1[N+](=O)[O-])OCO2	GSTO1 counter 64.1 | GSTO1 inh conf 47.8
CC1(C)C=C2C(=NN(c3ccccc3)C(N)=C2C#N)CO1	GSTO1 counter 74 | GSTO1 inh conf 88
CN(C)c1cc(Cl)c2nonc2c1N	GSTO1 counter 60.2 | GSTO1 inh conf inactive
Oc1ccc(/C=N/Nc2cccc3cccnc23)c(O)c1	GSTO1 counter 38, Fam108B counter 21, PME-1 inh 36 | Fam108b inh conf 21 | GSTO1 inh conf inactive
CCc1cc(SC#N)cc(C)c1N	none
COc1ccc(OC)c2c1C(=O)C(Cl)=C(Cl)C2=O	GSTO1 counter 58 | GSTO1 inh conf inactive
CCOC(=O)[C@H]1[C@H]2COc3ccc(OC)cc3[C@@H]2N2C(=O)c3cc(C)ccc3NC(=O)[C@@]12C	none
COc1ccc(CN=Cc2[nH]c3ccc(Br)c(Cl)c3c2O)cc1	GSTO1 counter 52, Fam108B counter 19 | Fam108b inh conf inactive | GSTO1 inh conf inactive
O=S(=O)(O)c1cc(O)c2c(O)c(N=Nc3cc(Cl)ccc3O)c(S(=O)(=O)O)cc2c1	GSTO1 counter 62, Fam108B counter 24 | Fam108b inh conf inactive | GSTO1 inh conf 73
CN1CCc2cc3c(c4c2[C@H]1[C@H](O)c1ccccc1-4)OCO3	GSTO1 counter 69 | GSTO1 inh conf inactive
CCOP(=O)(OCC)c1nc(-c2cccc3ccccc23)oc1NCCc1ccc(OC)cc1	none
Nc1cc(OCC(F)(F)F)cc([N+](=O)[O-])c1	none
CCN=c1scc(C)n1/N=C/c1cc(Br)c(O)c(Br)c1	GSTO1 counter 46, Fam108B counter 21 | Fam108b inh conf inactive | GSTO1 inh conf inactive
CCOC(=O)C1=C(SCC)c2cc3c(n2C1=O)CCCC3	GSTO1 counter 38, Fam108B counter 23 | Fam108b inh conf inactive | GSTO1 inh conf inactive
O=C1c2c(O)cc(O)cc2O[C@H](c2ccc(O)cc2)[C@H]1O	none
O=[N+]([O-])c1cccc(C=Nc2cccc3ccccc23)c1O	GSTO1 counter 41.4 | GSTO1 inh conf inactive
CCOc1ncccc1C(=O)NNC(=O)c1cccc(S(=O)(=O)Nc2ccc(OC)cc2)c1	none
C[C@@H]1CCCCCCCCC(=O)OCCN1C(=O)OC(C)(C)C	none (no result: GSTO1 counter, Fam108B counter)
O=C(O)CC/C(=N/NC(=O)c1ccc(-c2ccccc2)cc1)c1ccccc1	none
CCOC(=O)CSc1nc2c(sc(=S)n2Cc2ccco2)c(=O)n1-c1ccccc1	none
Cc1cnc(C(=O)OCC(=O)Nc2cc(-c3ccccc3)nn2-c2ccccc2)cn1	none
O=C(NCc1ccc2c(c1)OCO2)c1cccc(C(=O)NCc2ccc3c(c2)OCO3)c1	none
CC(OC(=O)Cc1ccsc1)C(=O)Nc1ccc(C(N)=O)cc1 (centres undefined)	none (no result: GSTO1 counter, Fam108B counter)
CC1CCC2(CC1)NC(=O)N(CC(=O)NC1CCCCC1C)C2=O (centres undefined)	none (no result: GSTO1 counter, Fam108B counter, PME-1 inh, LYPLA2 inh, LYPLA1 counter)
O=C(NC1CC1)C1Nc2ccc(OC(F)(F)F)cc2C2C=CCC12 (centres undefined)	none
CC(=O)c1cc(O)c2ccccc2c1O	GSTO1 counter 46, Fam108B counter 31, PME-1 inh 39 | Fam108b inh conf inactive | GSTO1 inh conf 39
O=C(CCl)c1ccc2c(c1)CCN2C(=O)C1CCCCC1	GSTO1 counter 41.7 | GSTO1 inh conf 63.5
COc1ccc(CC(=O)OCC(=O)Nc2ccc3c(c2)OCO3)cc1OC	none
CC(=O)N1CCn2c3c(c4cc(C)ccc42)CCCC31 (centres undefined)	none
CCN(CC(=O)Nc1ccc(NC(C)=O)cc1)C(=O)c1ccccc1SCC(=O)N1CCCC1	none (no result: GSTO1 counter, Fam108B counter)
CCCCc1ccc(NC(=O)c2cnccn2)cc1	none
O=C(O)C1Nc2ccc(OC(F)(F)F)cc2C2C=CCC12 (centres undefined)	GSTO1 counter 48, Fam108B counter 22 | Fam108b inh conf inactive | GSTO1 inh conf inactive
O=C(CC1OC(=O)c2ccccc21)Nc1ccc(Cl)c(S(=O)(=O)N2CCCCC2)c1 (centres undefined)	none
COc1ccc([C@@]2(C(C)C)ON(c3ccccc3C(F)(F)F)C2=O)cc1	none (no result: GSTO1 counter, Fam108B counter)
CN(CC(=O)Nc1ccccc1C(=O)Nc1ccccc1)C1CCCCC1	none (no result: GSTO1 counter, Fam108B counter, PME-1 inh, LYPLA2 inh, LYPLA1 counter)
COc1cc(/C=N/Nc2nc3ccccc3s2)cc([N+](=O)[O-])c1O	GSTO1 counter 48, Fam108B counter 21, PME-1 inh 62 | Fam108b inh conf inactive | GSTO1 inh conf 50
COc1c(-c2ccc(O)c(O)c2)oc2cc(O)cc(O)c2c1=O	GSTO1 counter 41 | GSTO1 inh conf inactive
